Most compounds without a hit are left out; they make up all but 19% or so of the library.
DT40 TDP1 no CPT – qHTS for Inhibitors of human tyrosyl-DNA phosphodiesterase 1 (TDP1): qHTS in cells in absence of CPT. Potency, µM (highest dose often 46.2 µM), inactives show at the highest dose activity change, negative = growth inhibition, actives largely listed as inhibitors. DT40 Tdp1-/- hTDP1 cells, no CPT, ATP luminescence, 48 h. AID 686978, 2013. 15% of 420,000 active; note: potency is the fitted concentration of half-maximal effect; nearly all actives have a fitted effect of over 55% in size
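Compound effects on proliferation are scored in DT40 Tdp1-/-;hTDP1 cells in the absence of CPT. ATP levels (CellTiter-Glo luminescence) are recorded after a ≥48 hr, 37 °C incubation.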
DT40 TDP1 CPT – qHTS for Inhibitors of human tyrosyl-DNA phosphodiesterase 1 (TDP1): qHTS in cells in presence of CPT; chicken DT40 Tdp1-/-;hTDP1 cells + 20 nM CPT, ATP luminescence, 48 h; Potency, µM (top dose mostly 46.2 µM), inactives show top-dose activity change, negative = growth inhibition, usual class: inhibitors; 12% of 420,000 active; AID 686979, 2013; note: potency is the fitted concentration of half-maximal effect; nearly all actives have a fitted effect of over 55% in size
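Chicken DT40 Tdp1-/- cells complemented with human TDP1, 400 cells/well, exposed to compounds plus 20 nM camptothecin for at least 48 h at 37 C; viability read as ATP content by CellTiter-Glo luminescence.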
uPA generation – qHTS for Inhibitors of Cell Surface uPA Generation | Potency, µM (series often up to 38.3 µM), without a hit: at the top dose activity change, negative = inhibition, hits mostly inhibitors | cell surface uPA generation assay, qHTS | AID 540303, 2011 | 0.31% of 330,000 active; active = well fitted inhibition curve with a large enough effect; inconclusive = small, poorly fitted or top-dose-only effect; inactive = no such curve, though single readings can be large or run the other way; tested in mouse RAW 264.7 cells; note: potency is the fitted concentration of half-maximal effect; nearly all actives have a fitted effect of over 55% in size
HT1080 IDH1KD tx – qHTS for induction of synthetic lethality in tumor cells producing 2HG: qHTS for the HT-1080-IDH1KD cell line; Potency, µM (top dose mostly 46.1 µM), inactives show top-dose activity, negative = toxicity, most hits filed as cytotoxic; AID 686971, 2013; HT-1080 IDH1 knockdown viability, ATP luminescence, 48 h; 2% of 360,000 active;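 note: potency is the fitted concentration of half-maximal effect; 0% = DMSO wells and -100% = cell-free medium wells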
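Assay cells: HT-1080 with IDH1 knockdown, 750 per well, RPMI/5% FBS. Exposure: 48 h at 37 °C following 2 h pre-incubation. Read: CellTiter-Glo luminescence; fitted concentration-response, curve class assigned.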
HT1080-NT tox – qHTS for induction of synthetic lethality in tumor cells producing 2HG: qHTS for the HT-1080-NT fibrosarcoma cell line. HT-1080-NT fibrosarcoma viability, CellTiter-Glo ATP luminescence, 48 h. AID 686970, 2013. Potency, µM (highest dose often 46.1 µM), without a hit: top-dose activity, negative = less viability, usual class: cytotoxic. 1.6% of 360,000 active;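 note: NT is the 2HG producing partner of a matched IDH1 knockdown line; potency is the fitted concentration of half-maximal effect; 0% = DMSO-treated cells and -100% = media-only wells without cells; nearly all actives have a fitted effect of over 55% in size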
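A 48-hour cytotoxicity screen used HT-1080-NT cells plated 2 hours before compound delivery. ATP-based CellTiter-Glo luminescence measured viability, normalized to DMSO and no-cell controls.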
IL1B secr inh – qHTS for Inhibitors of Inflammasome Signaling: IL-1-beta AlphaLISA Primary Screen. activity change, % at 57.5 µM. THP-1 LPS/ATP IL-1B secretion, AlphaLISA, 16 h; active compounds read low. 4.7% of 360,000 active; in the data active = activity change below about -50%; inconclusive = mostly about -30% to -49%
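THP-1 cells pretreated 1 hr with compounds (up to 57.5 uM final), then stimulated with LPS (250 ng/mL final) plus ATP (1.25 mM final); secreted IL-1B measured by AlphaLISA after 16 hr, decreased signal indicating inhibition.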
Starred values were filed as active, the others as inactive; ? = inconclusive; . = no result given; [ ] = remark or other dose. Unless noted, calls come from the whole dose curve; as a rule, active = well fitted curve in the direction sought with a large enough effect; inconclusive = small, poorly fitted or top-dose-only effect, or another doubt; inactive = no such curve, though single readings can be large; an effect the other way counts as inactive or inconclusive. Unless noted, % is set by controls: 0 for no effect and ±100 for the full control effect.

SMILES	DT40 TDP1 no CPT	DT40 TDP1 CPT	uPA generation	HT1080 IDH1KD tx	HT1080-NT tox	IL1B secr inh
COC(=O)c1ccc(NC(=O)c2cccc(Cl)c2)o1	?	-16.0%	-2.7%	4.0%	9.6%	5.2
O=C(Nc1cccnc1)c1ccc2nc(-c3ccccc3)c(-c3ccccc3)nc2c1	14.6µM*	23.1µM*	4.3%	1.9%	-0.9%	-9.5
COc1ccc2c(c1)sc(=N)n2C	18.4µM*	18.4µM*	-2.5%	-16.4%	11.8%	5.5
CCC(=Cc1ccccc1O)c1ccncc1	-24.8%	-2.5%	1.6%	-16.6%	-11.8%	-9.8
COc1cccc(Nc2ncc3nc(-c4cc(F)cc(F)c4)c(=O)n(C4CC4)c3n2)c1	1.6%	11.5%	.	.	.	.
NC(=O)NC(=O)C(c1ccccc1)N1CCN(S(=O)(=O)Cc2ccccc2)CC1 (stereo not drawn)	-5.2%	-3.2%	13.6%	-1.9%	-1.6%	3.1
COc1ccc2nc(Nc3nc(C)c(CCC(C)C)c(=O)[nH]3)nc(C)c2c1	18.4µM*	?	.	14.0%	12.1%	?
CN(Cc1cccs1)C(=O)c1cccc(S(=O)(=O)N2CCCCCC2)c1	-16.7%	-22.3%	1.0%	7.1%	0.8%	-20.7
COc1ccccc1N1CCN(C(=O)Cn2ncc3c2-c2cc(C)ccc2OC3)CC1	20.6µM*	25.9µM*	.	.	.	.
CC1CC(C)(C)CC2(C1)NC(=O)N(CC(=O)N1CCN(Cc3ccc(C#N)cc3)CC1)C2=O (stereo not drawn)	5.17µM*	8.2µM*	?	?	?	0.1
Cc1c2cnn(-c3ccccc3)c(=O)c2c(C)n1CCCC(=O)Nc1ccc(F)cc1F	16.4µM*	?	.	.	.	.
COc1cc(C)ccc1S(=O)(=O)n1nc(C)cc1C	-24.1%	2.1%	1.1%	7.3%	7.8%	13.9
CN(C)c1ccc(CNC(=O)c2cccn2-c2nnc(N3CCCCC3)s2)cc1	16.4µM*	18.4µM*	.	.	.	.
CC(C)C1C(=O)N(Cc2cn(Cc3ccco3)nn2)CCS(=O)(=O)N1Cc1ccc(-c2ccccc2)cc1 (stereo not drawn)	18.4µM*	?	.	?	?	-16.8
O=C(CSc1nc(Nc2ccccc2)nc(N2CCOCC2)n1)N1CCCC1	20.6µM*	?	12.6%	-1.5%[9.24 µM]	-14.9%	-53.0*
CN(C)C(=O)c1ccc(-c2ccc3ncnc(N4CCNCC4)c3c2)cc1	-19.1%	-9.0%	.	.	.	.
Cc1noc2ncnc(NCCc3ccccc3)c12	6.51µM*	7.31µM*	.	.	.	.
Cc1cccc(CS(=O)(=O)c2ncc(Cl)c(C(=O)NCc3ccccc3)n2)c1	2.59µM*	3.26µM*	?	?	25.9µM*	-96.9*
Cc1ccc(NC(=S)NNC(=O)Nc2ccccc2)cc1	?	?	-8.0%	5.8%	2.6%	2.4
C[N+]1(CC(=O)c2ccc(Cl)cc2)CCOCC1	-10.6%	3.8%	.	.	.	.
CCC(Oc1ccccc1)C(=O)Nc1cccc(OCc2cc(=O)n3cccc(C)c3n2)c1 (stereo not drawn)	16.4µM*	23.1µM*	.	.	.	.
CC(C)(C)OC(=O)C[C@@H]1C/C=C\C[C@H](CC(=O)N[C@@H](CO)Cc2ccccc2)C(=O)N[C@H](C(C)(C)C)COC1=O	18.4µM*	20.6µM*	6.9%	16.8%	8.9%	-8.3
CCn1c(SCc2ccccc2)nnc1-c1nonc1NC(C)=O	-22.6%	-24.6%	.	.	.	.
CCOC(=O)/C(=N/Nc1ccccc1)Sc1nnc(CCc2ccccc2)n1-c1ccccc1	4.4%	-0.7%	-2.2%	-1.3%	2.6%	-73.3*
Cc1cccc(N2CCN(C(=O)CCCn3c(=O)c4cccn4c4cccnc43)CC2)c1C	18.4µM*	?	-7.9%	?	?	-24.1
SMILES	DT40 TDP1 no CPT	DT40 TDP1 CPT	uPA generation	HT1080 IDH1KD tx	HT1080-NT tox	IL1B secr inh
COc1ccc(N2CCN(Cc3cc(=O)oc4cc(C)c(Cl)c(C)c34)CC2)cc1	9.2µM*	14.6µM*	-7.1%	-1.6%	-0.1%	0.5
CC1(C)C[C@H]2C3=CCC4[C@@]5(C)CC[C@H](O)[C@](C)(CO)C5CC[C@@]4(C)[C@]3(C)C[C@H]3O[C@@H]1[C@H](O)[C@]32CO (stereo partly drawn)	-7.7%	-2.2%	-8.4%	18.3%	3.1%	23.4
CC[C@@]1(O)C(=O)OCc2c1cc1n(c2=O)Cc2cc3c(CN(C)C)c(O)ccc3nc2-1	0.184µM*	0.146µM*	-93.8%	2.06µM*	1.16µM*	-102.9*
NC(=O)C1(N2CCCCC2)CCN(C2CC(=O)N(Cc3cccs3)C2=O)CC1 (stereo not drawn)	-4.4%	17.2%	1.5%	3.4%	15.8%	-10.4
COc1ccc(-n2nc(C(=O)NCC(=O)NCCc3ccc(OC)c(OC)c3)c3ccccc3c2=O)cc1Cl	13µM*	?	-1.1%	-3.9%	-2.5%	-25.3
Fc1ccc2[nH]c3c(NCc4ccccc4)ncnc3c2c1	5.17µM*	5.17µM*	-14.0%	?	?	-85.6*
COc1ccc(CCNC(=O)Nc2nc(C(N)COCc3ccccc3)cs2)cc1OC (stereo not drawn)	?	?	.	-17.7%	?	?
CC(=O)Nc1ccc(S(=O)(=O)N(CC(=O)NCC2CCCO2)Cc2ccccc2Cl)cc1 (stereo not drawn)	?	-22.8%	.	0.8%	-7.6%	7.3
COc1ccc(OC)c(NC(=O)C2=C(C)C(=O)OC23CCN(C(C)C)CC3)c1	?	-28.0%	.	.	.	.
CC(C)C(=O)NC(c1ccc(N(C)C)cc1)c1ccc2cccnc2c1O (stereo not drawn)	5.62µM*	3.98µM*	.	.	.	.
Cc1cccn2c(=O)c3cc(C#N)c(=O)n(-c4nnc(SCc5ccccc5F)s4)c3nc12	6.51µM*	?	.	.	.	.
Cc1ccc(-n2c(C)cc(C(=O)CSc3nncs3)c2C)cc1	20.6µM*	10.3µM*	-27.7%	?	?	-2.9
N=c1c2ccccc2nc2n1CCCCCCC2	?	-9.2%	.	0.1%	-4.9%	27.9
Cc1cc(C(=O)CN2C(=O)NC3(CCCC3)C2=O)c(C)n1-c1ccc2c(c1)OCO2	?	-23.5%	0.2%	13.4%	4.2%	-15.6
COC(=O)c1cn(-c2ccccc2)c(=O)c2ccccc12	-0.7%	-11.8%	-5.7%	-0.9%	3.3%	-8.5

Bioassay records from PubChem BioAssay.
